Results: the supplement of paper PMC13380429

Test system: Vero E6 infected with SARS-CoV-2
Assay: inhibition of SARS-CoV-2 cytopathic effect; higher = more antiviral protection, active = above 15
Conditions: 48 h

Measured: inhibition of SARS-CoV-2 cytopathic effect

Cn1nnc2c(C(N)=O)ncn2c1=O [temozolomide]
inactive: 1 nM 0.73% | 8.33 nM -1.46% | 100 nM -0.92% | 833.33 nM -0.44% | 10000 nM -1.79%

Cc1coc2c1C(=O)C(=O)c1c-2ccc2c(C)cccc12 [tanshinone-I]
inactive: 1 nM 1.07% | 8.33 nM -0.7% | 100 nM 0.25% | 833.33 nM -2.81% | 10000 nM -1.34%

CN1[C@@H]2CC[C@H]1C[C@@H](OC(c1ccccc1)c1ccccc1)C2 [benztropine-mesylate]
inactive: 1 nM 1.74% | 8.33 nM -0.55% | 100 nM 1.26% | 833.33 nM -8.96% | 10000 nM -7.74%

CO[C@@H](C)Cn1c(=O)n(C)c2cnc3ccc(-c4cncc(C(C)(C)O)c4)cc3c21
inactive: 1 nM 0.62% | 8.33 nM 2.32% | 100 nM -0.9% | 833.33 nM -3.02% | 10000 nM -17.6%

CCOc1cc(N)c(Cl)cc1C(=O)NCC1CN(Cc2ccc(F)cc2)CCO1 (stereo not given) [mosapride]
inactive: 1 nM 0.88% | 8.33 nM 2.99% | 100 nM 3.38% | 833.33 nM 2.51% | 10000 nM 6.25%

CS[C@H]1SC[C@H]2C(=O)N(C)[C@@H](C(C)C)C(=O)OC[C@@H](NC(=O)c3cnc4ccccc4n3)C(=O)N[C@@H](C)C(=O)N(C)[C@@H]1C(=O)N(C)[C@@H](C(C)C)C(=O)OC[C@@H](NC(=O)c1cnc3ccccc3n1)C(=O)N[C@@H](C)C(=O)N2C [echinomycin]
inactive: 1 nM 2% | 8.33 nM -4.69% | 100 nM -19.9% | 833.33 nM -17.1% | 10000 nM -27%

CC[C@@H](C(=O)[C@@H](C)[C@@H](O)[C@H](C)[C@@H]1O[C@@H]([C@@H](CC)C(=O)O)CC[C@@H]1C)[C@H]1O[C@]2(C=C[C@@H](O)[C@]3(CC[C@@](C)([C@H]4CC[C@](O)(CC)[C@H](C)O4)O3)O2)[C@H](C)C[C@@H]1C [Salinomycin (Procoxacin)]
active: 833.33 nM 50.9% | 10000 nM 57%
inactive: 1 nM -2.73% | 8.33 nM 0.16% | 100 nM 4.82%

Oc1ccc(-c2nc(-c3ccc(F)cc3)c(-c3ccncc3)[nH]2)cc1
inactive: 1 nM 0.33% | 8.33 nM 1.64% | 100 nM -1.29% | 833.33 nM 2.83% | 10000 nM 8.91%

CS(=O)(=O)Nc1ccc(Cc2noc(-c3ccc4[nH]cc(CCN)c4c3)n2)cc1
inactive: 1 nM -2.75% | 8.33 nM -0.95% | 100 nM -2.42% | 833.33 nM -1.18% | 10000 nM -1.18%

COc1c(O[C@@H]2O[C@H](CO)[C@@H](O)[C@H](O)[C@H]2O)cc2c(c1OC)-c1ccc(SC)c(=O)cc1[C@@H](NC(C)=O)CC2 [thiocolchicoside]
inactive: 1 nM 0.08% | 8.33 nM 2.05% | 100 nM -0.7% | 833.33 nM -5.51% | 10000 nM -3.66%

C#Cc1cccc2c1c(C(=O)c1ccc(Cn3c(C)nc4cnccc43)c(F)c1)cn2C(=O)N(C)C
inactive: 1 nM -0.44% | 8.33 nM -1.26% | 100 nM 0.63% | 833.33 nM -0.09% | 10000 nM -1.98%

NC(=O)CN1CC[C@@H](NC(=O)[C@@H]2CCCN2)C1=O
inactive: 1 nM 1.05% | 8.33 nM -1.41% | 100 nM 0.01% | 833.33 nM 0.9% | 10000 nM 0.65%

C=CCN1CCc2cc(O)c(O)cc2[C@H](c2ccccc2)C1
inactive: 1 nM 1.44% | 8.33 nM 0.58% | 100 nM 0.35% | 833.33 nM 0.44% | 10000 nM -2.9%

CC(C)Nc1cc(-c2c[nH]c(C(=O)N[C@H](CO)c3cccc(Cl)c3)c2)c(Cl)cn1
inactive: 1 nM -2.18% | 8.33 nM 0.33% | 100 nM -2.23% | 833.33 nM -5.21% | 10000 nM -6.01%

CCCCN(CCCC)CC(O)c1cc(Cl)cc2c1-c1ccc(Cl)cc1/C2=C/c1ccc(Cl)cc1 (stereo not given) [lumefantrine]
inactive: 1 nM -1.1% | 8.33 nM 3.13% | 100 nM 2.25% | 833.33 nM 0.99% | 10000 nM -1.35%

O=c1c(O)c(-c2ccc(O)cc2O)oc2cc(O)cc(O)c12 [morin]
inactive: 1 nM -1.74% | 8.33 nM -0.07% | 100 nM -0.4% | 833.33 nM -4.13% | 10000 nM 0.27%
